The first assay concerns LOC_OS01G21960-cb002. In words: thermal shift delta Tm vs DMSO control; higher = stronger stabilization (binding). To be noted: 12.5 µM; protein concentration 2 µM. An outline of the steps: (§1)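 Rice kinase domain constructs, made in E. coli and purified, were placed in 96-well plates at 2 μM in 19.5 μl of 100 mM potassium phosphate pH 7.5, 150 mM NaCl, 10% glycerol and 5 × SYPRO Orange, with compound in DMSO. A temperature ramp from 25°C to 95°C at 0.05°C/s was used for differential scanning fluorimetry. The melting temperature shift is a triplicate mean compared with DMSO-only protein, derived from Boltzmann fits.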
`COCCNCc1ccc(-c2cc3nccc(Oc4ccc(NC(=O)C5(C(=O)Nc6ccc(F)cc6)CC5)cc4F)c3s2)nc1` [Sitravatinib (MGCD516)]: the “thermal shift delta Tm” value stood at 0.72 °C.

On to `COCC(=O)NC/C=C/c1ccc2ncnc(Nc3ccc(Oc4ccc(C)nc4)c(C)c3)c2c1`, for which the “thermal shift delta Tm” value was -0.07 °C.

`O=C(NOC[C@H](O)CO)c1ccc(F)c(F)c1Nc1ccc(I)cc1F`: the “thermal shift delta Tm” value was determined as 0.89 °C.

As to `Cc1cc(Nc2cc(N3CCN(C)CC3)nc(/C=C/c3ccccc3)n2)n[nH]1`, the “thermal shift delta Tm” value is 2.75 °C.

Regarding `Nc1nc(N)c2nc(-c3cccc(O)c3)c(-c3cccc(O)c3)nc2n1`, the “thermal shift delta Tm” value turned out to be 1.07 °C.

As to `Cc1nc(Nc2ncc(C(=O)Nc3c(C)cccc3Cl)s2)cc(N2CCN(CCO)CC2)n1` [Dasatinib], the “thermal shift delta Tm” value was found to be 1.22 °C.

For the compound `O=C(c1ccc(Nc2nccc(-c3cc4ccccc4s3)n2)cc1)N1CCC(N2CCCC2)CC1` [IKK-16 (IKK Inhibitor VII)], the “thermal shift delta Tm” value was determined as 2.79 °C.

For the compound `CC(C)CC(=O)Nc1n[nH]c2c1CN(C(=O)C1CCN(C)CC1)C2(C)C`, the “thermal shift delta Tm” value was found to be 1.05 °C.

Regarding `COc1cc2c(Oc3ccc(NC(=O)C4(C(=O)Nc5ccc(F)cc5)CC4)cc3F)ccnc2cc1OCCCN1CCOCC1`, the “thermal shift delta Tm” value is 0.4 °C.

As to `OCCn1cc(-c2cnc3nnn(Cc4ccc5ncccc5c4)c3n2)cn1`, the “thermal shift delta Tm” value amounted to 0.14 °C.

For the compound `CC(C)(C)c1nc(-c2ccc(NC(=O)Nc3cccc(C(F)(F)F)c3)c3ccccc23)c2c(N)nccn12` [kira6], the “thermal shift delta Tm” value was 2.1 °C.

As for `COc1ccc(-c2ccc3ncc4c(c3c2)n(-c2ccc(N3CCNCC3)c(C(F)(F)F)c2)c(=O)n4C)cn1`, the “thermal shift delta Tm” value came to 2.58 °C.

Turning to `FC(F)(F)c1ccc(CNc2ccc(Cc3c[nH]c4ncc(Cl)cc34)cn2)cn1` [Pexidartinib (PLX3397)], the “thermal shift delta Tm” value amounted to 2.07 °C.

For the compound `Cc1nc(NC(=O)N2CCC[C@H]2C(N)=O)sc1-c1ccnc(C(C)(C)C(F)(F)F)c1` [Alpelisib (BYL719)], the “thermal shift delta Tm” value was found to be 0.02 °C.

In the case of `O=C(NCCO)c1cccc(-c2cc(Nc3ccc(OC(F)(F)F)cc3)ncn2)c1`, the “thermal shift delta Tm” value is 0.44 °C.

For `C[C@@H](Nc1cc(F)cc(F)c1)c1cc(C(=O)N(C)C)cc2c(=O)cc(N3CCOCC3)oc12`, the “thermal shift delta Tm” value is -0.4 °C.

On to `C[C@@H]1COCCN1c1cc(=O)n2c(n1)N(Cc1cncc(Cl)c1)[C@H](C(F)(F)F)CC2`, for which the “thermal shift delta Tm” value was determined as 0.45 °C.

On to `CNc1nc(-c2ccc3c(N)n[nH]c3c2)cc(N2C[C@@H](C(=O)NC3CCCCC3)CC[C@H]2C)n1`, for which the “thermal shift delta Tm” value was 1.02 °C.

For the compound `COc1cc(N2CCC(N(C)C)CC2)ccc1Nc1ncc(Cl)c(Nc2ccccc2P(C)(C)=O)n1`, the “thermal shift delta Tm” value stood at 1.95 °C.

On to `CN1CCN(c2ccc3nc(-c4c(N)c5c(F)cccc5[nH]c4=O)[nH]c3c2)CC1` [Dovitinib (TKI258) Lactate], for which the “thermal shift delta Tm” value turned out to be 3.87 °C.

Take `N#C/C(=C(/N)Sc1ccc(N)cc1)c1ccccc1C(F)(F)F`: the “thermal shift delta Tm” value was found to be 0.38 °C.

With `Cc1c(C(=O)N2CCOc3ccc(-c4ccc(N)nc4)cc3C2)ccc(S(C)(=O)=O)c1F`, the “thermal shift delta Tm” value was 0.19 °C.

As to `CCOc1cc2ncc(C#N)c(Nc3ccc(F)c(Cl)c3)c2cc1NC(=O)/C=C/CN(C)C` [Pelitinib (EKB-569)], the “thermal shift delta Tm” value was 1.49 °C.

In the case of `Oc1ccc(Nc2nc(-c3ccc(Cl)cc3)cs2)cc1`, the “thermal shift delta Tm” value is -0.09 °C.

`O=C(Nc1ccccc1C(=O)NC1CCCCNC1=O)c1cc2ccccc2s1` (centres undefined): the “thermal shift delta Tm” value is 0.32 °C.

Turning to `CC(C)c1c2cc(-c3ccnc(NC4CCC(NC5CCOCC5)CC4)n3)ccc2nn1C` (centres undefined), the “thermal shift delta Tm” value came to 2.64 °C.

Take `NCC(=O)Nc1ccc(-n2nc(C(F)(F)F)cc2-c2ccc3c(ccc4ccccc43)c2)cc1`: the “thermal shift delta Tm” value came to 0.55 °C.

`Cc1cc(NC(=O)c2cccc(NC(=O)/C=C/CN(C)C)c2)ccc1Nc1nccc(-c2cccnc2)n1`: the “thermal shift delta Tm” value was determined as 1.6 °C.

Take `N#Cc1ccc2ncnc(NCCc3ccccc3)c2c1` [Senexin A]: the “thermal shift delta Tm” value stood at 0.95 °C.

In the case of `CCOc1cn(-c2ccc(F)cc2C)nc1C(=O)Nc1ccc(Oc2ccnc3cc(OC)c(OC)cc23)c(F)c1`, the “thermal shift delta Tm” value is -0.29 °C.

`Fc1ccc2[nH]ccc2c1-c1nc(N2CCOCC2)c2sc(CN3CCN(CC4CC4)CC3)cc2n1`: the “thermal shift delta Tm” value is -0.01 °C.

For the compound `COc1cccc2cc(-c3nc([C@H]4CC[C@H](C(=O)O)CC4)n4ncnc(N)c34)[nH]c12`, the “thermal shift delta Tm” value came to 0.7 °C.

`N#Cc1cnc(Nc2cc(NC[C@H]3CNCCO3)c(C(F)(F)F)cn2)cn1`: the “thermal shift delta Tm” value is 0.6 °C.

Consider `O=C(NOCCO)c1ccc2cncn2c1Nc1ccc(I)cc1F`, for which the “thermal shift delta Tm” value was determined as 0.59 °C.

With `COc1cc2c(Nc3ccc(NC(=O)c4ccccc4)cc3)ncnc2cc1OCCCN1CCOCC1`, the “thermal shift delta Tm” value turned out to be 0.26 °C.

Consider `NC(=O)Nc1cc(-c2cccc(F)c2)sc1C(=O)N[C@H]1CCCNC1`, for which the “thermal shift delta Tm” value worked out at 3.38 °C.

Turning to `CNC(=O)c1ccc(-c2cnc3ncc(Cc4ccc5ncccc5c4)n3n2)cc1F`, the “thermal shift delta Tm” value is 0.73 °C.

The next assay deals with LOC_OS01G39600-cb002. The description is as above. As to conditions: 12.5 µM; protein concentration 2 µM. The gist of the method: as §1
Consider `COCCNCc1ccc(-c2cc3nccc(Oc4ccc(NC(=O)C5(C(=O)Nc6ccc(F)cc6)CC5)cc4F)c3s2)nc1` [Sitravatinib (MGCD516)], for which the “thermal shift delta Tm” value came to 0.85 °C.

Consider `COCC(=O)NC/C=C/c1ccc2ncnc(Nc3ccc(Oc4ccc(C)nc4)c(C)c3)c2c1`, for which the “thermal shift delta Tm” value worked out at 1.61 °C.

With `O=C(NOC[C@H](O)CO)c1ccc(F)c(F)c1Nc1ccc(I)cc1F`, the “thermal shift delta Tm” value is 0.66 °C.

Regarding `Cc1cc(Nc2cc(N3CCN(C)CC3)nc(/C=C/c3ccccc3)n2)n[nH]1`, the “thermal shift delta Tm” value amounted to 2.83 °C.

For the compound `Nc1nc(N)c2nc(-c3cccc(O)c3)c(-c3cccc(O)c3)nc2n1`, the “thermal shift delta Tm” value is -0.28 °C.

For `Cc1nc(Nc2ncc(C(=O)Nc3c(C)cccc3Cl)s2)cc(N2CCN(CCO)CC2)n1` [Dasatinib], the “thermal shift delta Tm” value came to 5.93 °C.

On to `O=C(c1ccc(Nc2nccc(-c3cc4ccccc4s3)n2)cc1)N1CCC(N2CCCC2)CC1` [IKK-16 (IKK Inhibitor VII)], for which the “thermal shift delta Tm” value amounted to 8.28 °C.

As for `CC(C)CC(=O)Nc1n[nH]c2c1CN(C(=O)C1CCN(C)CC1)C2(C)C`, the “thermal shift delta Tm” value is -0.1 °C.

`COc1cc2c(Oc3ccc(NC(=O)C4(C(=O)Nc5ccc(F)cc5)CC4)cc3F)ccnc2cc1OCCCN1CCOCC1`: the “thermal shift delta Tm” value was determined as 0.45 °C.

With `OCCn1cc(-c2cnc3nnn(Cc4ccc5ncccc5c4)c3n2)cn1`, the “thermal shift delta Tm” value is 0.11 °C.

Turning to `CC(C)(C)c1nc(-c2ccc(NC(=O)Nc3cccc(C(F)(F)F)c3)c3ccccc23)c2c(N)nccn12` [kira6], the “thermal shift delta Tm” value came to 1.51 °C.

For `COc1ccc(-c2ccc3ncc4c(c3c2)n(-c2ccc(N3CCNCC3)c(C(F)(F)F)c2)c(=O)n4C)cn1`, the “thermal shift delta Tm” value was determined as 0.22 °C.

As for `FC(F)(F)c1ccc(CNc2ccc(Cc3c[nH]c4ncc(Cl)cc34)cn2)cn1` [Pexidartinib (PLX3397)], the “thermal shift delta Tm” value came to 2.41 °C.

For `Cc1nc(NC(=O)N2CCC[C@H]2C(N)=O)sc1-c1ccnc(C(C)(C)C(F)(F)F)c1` [Alpelisib (BYL719)], the “thermal shift delta Tm” value was -0.17 °C.

For the compound `O=C(NCCO)c1cccc(-c2cc(Nc3ccc(OC(F)(F)F)cc3)ncn2)c1`, the “thermal shift delta Tm” value worked out at 0.3 °C.

On to `C[C@@H](Nc1cc(F)cc(F)c1)c1cc(C(=O)N(C)C)cc2c(=O)cc(N3CCOCC3)oc12`, for which the “thermal shift delta Tm” value was -0.77 °C.

On to `C[C@@H]1COCCN1c1cc(=O)n2c(n1)N(Cc1cncc(Cl)c1)[C@H](C(F)(F)F)CC2`, for which the “thermal shift delta Tm” value was 0.34 °C.

With `CNc1nc(-c2ccc3c(N)n[nH]c3c2)cc(N2C[C@@H](C(=O)NC3CCCCC3)CC[C@H]2C)n1`, the “thermal shift delta Tm” value is -5.84 °C.

Turning to `COc1cc(N2CCC(N(C)C)CC2)ccc1Nc1ncc(Cl)c(Nc2ccccc2P(C)(C)=O)n1`, the “thermal shift delta Tm” value is -6.92 °C.

For the compound `CN1CCN(c2ccc3nc(-c4c(N)c5c(F)cccc5[nH]c4=O)[nH]c3c2)CC1` [Dovitinib (TKI258) Lactate], the “thermal shift delta Tm” value was determined as 4.79 °C.

Consider `N#C/C(=C(/N)Sc1ccc(N)cc1)c1ccccc1C(F)(F)F`, for which the “thermal shift delta Tm” value was -0.02 °C.

Consider `Cc1c(C(=O)N2CCOc3ccc(-c4ccc(N)nc4)cc3C2)ccc(S(C)(=O)=O)c1F`, for which the “thermal shift delta Tm” value is -0.01 °C.

Turning to `CCOc1cc2ncc(C#N)c(Nc3ccc(F)c(Cl)c3)c2cc1NC(=O)/C=C/CN(C)C` [Pelitinib (EKB-569)], the “thermal shift delta Tm” value came out at 4.78 °C.

On to `Oc1ccc(Nc2nc(-c3ccc(Cl)cc3)cs2)cc1`, for which the “thermal shift delta Tm” value turned out to be 4.96 °C.

As for `O=C(Nc1ccccc1C(=O)NC1CCCCNC1=O)c1cc2ccccc2s1` (centres undefined), the “thermal shift delta Tm” value was -0.76 °C.

For the compound `CC(C)c1c2cc(-c3ccnc(NC4CCC(NC5CCOCC5)CC4)n3)ccc2nn1C` (centres undefined), the “thermal shift delta Tm” value was 1.1 °C.

With `NCC(=O)Nc1ccc(-n2nc(C(F)(F)F)cc2-c2ccc3c(ccc4ccccc43)c2)cc1`, the “thermal shift delta Tm” value was determined as 2.28 °C.

For the compound `Cc1cc(NC(=O)c2cccc(NC(=O)/C=C/CN(C)C)c2)ccc1Nc1nccc(-c2cccnc2)n1`, the “thermal shift delta Tm” value is 6.45 °C.

`N#Cc1ccc2ncnc(NCCc3ccccc3)c2c1` [Senexin A]: the “thermal shift delta Tm” value amounted to 0.66 °C.

Take `CCOc1cn(-c2ccc(F)cc2C)nc1C(=O)Nc1ccc(Oc2ccnc3cc(OC)c(OC)cc23)c(F)c1`: the “thermal shift delta Tm” value was 0.58 °C.

On to `Fc1ccc2[nH]ccc2c1-c1nc(N2CCOCC2)c2sc(CN3CCN(CC4CC4)CC3)cc2n1`, for which the “thermal shift delta Tm” value was -0.27 °C.

Turning to `COc1cccc2cc(-c3nc([C@H]4CC[C@H](C(=O)O)CC4)n4ncnc(N)c34)[nH]c12`, the “thermal shift delta Tm” value was determined as 0.94 °C.

With `N#Cc1cnc(Nc2cc(NC[C@H]3CNCCO3)c(C(F)(F)F)cn2)cn1`, the “thermal shift delta Tm” value came to 0.93 °C.

As to `O=C(NOCCO)c1ccc2cncn2c1Nc1ccc(I)cc1F`, the “thermal shift delta Tm” value is -0.21 °C.

As to `COc1cc2c(Nc3ccc(NC(=O)c4ccccc4)cc3)ncnc2cc1OCCCN1CCOCC1`, the “thermal shift delta Tm” value worked out at 1.98 °C.

For `NC(=O)Nc1cc(-c2cccc(F)c2)sc1C(=O)N[C@H]1CCCNC1`, the “thermal shift delta Tm” value was 0.2 °C.

Consider `CNC(=O)c1ccc(-c2cnc3ncc(Cc4ccc5ncccc5c4)n3n2)cc1F`, for which the “thermal shift delta Tm” value is -0.03 °C.

These data come from the supplement of paper PMC9694430.
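Also: purified Escherichia coli-expressed rice kinase domain construct.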
